Where a chain is given by its changes, count along the chain named.
Tests used:
Assay in all cases: protein-binding microarray (PBM); PBM: ~300 nM protein, 6 mM HEPES pH 7.8, 80 mM KCl, 0.5 mM EDTA, 0.5 mM EGTA, 6% glycerol, 35 ng/ul poly-dIdC, 1% milk, 1 h, room temperature; Ap Aiptasia and Nv Nematostella (sea anemones) / Co Capsaspora / Aq Amphimedon (sponge) / Dm Drosophila / Hu human; RHD is the Rel homology domain; high values mean tight binding
Conditions in all cases: dsDNA, one strand shown
[1] = molecular target: T1, GST-Ap-NF-kB RHD (Exaiptasia pallida (Aiptasia), UniProt A0A913YAJ5 2-422)
T1 sequence: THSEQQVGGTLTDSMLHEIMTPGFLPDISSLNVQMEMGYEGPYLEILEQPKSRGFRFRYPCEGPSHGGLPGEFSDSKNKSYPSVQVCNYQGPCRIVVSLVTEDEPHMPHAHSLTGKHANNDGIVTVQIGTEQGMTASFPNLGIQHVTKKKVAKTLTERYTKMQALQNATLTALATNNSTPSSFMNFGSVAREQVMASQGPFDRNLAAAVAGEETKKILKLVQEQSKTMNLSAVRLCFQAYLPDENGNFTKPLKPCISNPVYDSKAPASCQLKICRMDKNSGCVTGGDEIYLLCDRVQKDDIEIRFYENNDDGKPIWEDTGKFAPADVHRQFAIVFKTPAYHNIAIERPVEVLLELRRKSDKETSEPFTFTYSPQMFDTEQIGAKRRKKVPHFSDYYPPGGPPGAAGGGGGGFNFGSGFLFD

[2] = molecular target: T2, GST-Nv-NF-kB (Cys allele) (Nematostella vectensis, UniProt E5G601 2-411)
T2 sequence: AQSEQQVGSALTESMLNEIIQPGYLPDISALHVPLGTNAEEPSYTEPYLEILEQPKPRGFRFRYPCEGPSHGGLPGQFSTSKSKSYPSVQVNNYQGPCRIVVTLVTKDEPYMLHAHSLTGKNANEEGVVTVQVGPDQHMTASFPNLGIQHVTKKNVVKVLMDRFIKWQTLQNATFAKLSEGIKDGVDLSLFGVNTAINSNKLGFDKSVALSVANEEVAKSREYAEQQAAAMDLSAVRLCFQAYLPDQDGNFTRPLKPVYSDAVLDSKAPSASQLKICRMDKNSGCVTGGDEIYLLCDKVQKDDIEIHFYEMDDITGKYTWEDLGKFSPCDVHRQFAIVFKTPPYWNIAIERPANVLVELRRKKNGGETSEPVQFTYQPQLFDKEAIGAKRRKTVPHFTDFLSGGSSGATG

[3] = molecular target: T3, GST-Dm-Relish (Drosophila melanogaster, UniProt Q94527 99-473)
T3 sequence: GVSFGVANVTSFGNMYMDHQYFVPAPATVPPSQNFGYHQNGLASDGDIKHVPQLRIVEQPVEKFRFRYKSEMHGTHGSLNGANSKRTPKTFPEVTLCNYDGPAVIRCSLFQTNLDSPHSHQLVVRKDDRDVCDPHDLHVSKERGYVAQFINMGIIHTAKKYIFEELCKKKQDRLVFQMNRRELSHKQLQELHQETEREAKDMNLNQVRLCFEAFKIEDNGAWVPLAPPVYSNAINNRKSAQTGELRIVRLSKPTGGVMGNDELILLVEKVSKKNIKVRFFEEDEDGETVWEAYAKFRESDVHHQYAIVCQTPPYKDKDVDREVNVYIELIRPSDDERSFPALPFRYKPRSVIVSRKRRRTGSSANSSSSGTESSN

[4] = molecular target: T4, GST-Aq-NF-kB (Amphimedon queenslandica, UniProt A9Y5G7 2-389)
T4 sequence: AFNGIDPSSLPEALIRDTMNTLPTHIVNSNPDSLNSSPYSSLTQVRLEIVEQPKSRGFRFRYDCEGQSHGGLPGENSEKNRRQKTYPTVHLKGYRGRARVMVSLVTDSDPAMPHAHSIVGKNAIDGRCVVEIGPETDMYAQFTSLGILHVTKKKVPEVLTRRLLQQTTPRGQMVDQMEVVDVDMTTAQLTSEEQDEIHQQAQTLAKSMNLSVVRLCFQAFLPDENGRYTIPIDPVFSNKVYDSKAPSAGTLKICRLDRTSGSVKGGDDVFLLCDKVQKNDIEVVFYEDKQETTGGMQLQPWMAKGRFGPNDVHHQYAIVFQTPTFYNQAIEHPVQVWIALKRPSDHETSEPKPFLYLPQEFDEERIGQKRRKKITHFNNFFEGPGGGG

[5] = molecular target: T5, GST-Nv-NF-kB (Ser allele) (Nematostella vectensis, UniProt A7UNT2 2-411)
T5 sequence: T2 sequence with Q21R, C66S, S207N, E215Q, V217A, E225K, A268E, D399E

[6] = molecular target: T6, GST-Co-NF-kB (Capsaspora owczarzaki, UniProt F1ARL5 200-546)
T6 sequence: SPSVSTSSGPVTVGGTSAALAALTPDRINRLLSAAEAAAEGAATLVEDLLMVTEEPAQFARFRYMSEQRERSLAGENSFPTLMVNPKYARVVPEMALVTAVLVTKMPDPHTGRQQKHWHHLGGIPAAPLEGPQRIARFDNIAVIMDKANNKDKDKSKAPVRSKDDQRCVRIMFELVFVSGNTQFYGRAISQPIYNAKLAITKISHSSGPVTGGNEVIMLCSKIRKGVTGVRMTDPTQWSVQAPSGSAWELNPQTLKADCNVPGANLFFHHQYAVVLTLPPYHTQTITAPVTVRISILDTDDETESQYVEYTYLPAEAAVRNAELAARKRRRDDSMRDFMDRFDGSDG

Row | Sequence | binding signal [1] | binding signal [2] | binding signal [3] | binding signal [4] | binding signal [5] | binding signal [6]
1 | CCGATTAACATCAAGGTAATTCCTGATGTTAATCGGGTCTTGATTCGCTTGACGCTGCTG | 1.69 z-score | 2.09 z-score | 4.8 z-score | 3.37 z-score |  | 
2 | CCGATTAACATCAGGAAAAGCCCTGATGTTAATCGGGTCTTGATTCGCTTGACGCTGCTG | 2.12 z-score | 1.89 z-score | 4.12 z-score | 4.95 z-score |  | 
3 | CCGATTAACATCACGGTATTTCCTGATGTTAATCGGGTCTTGATTCGCTTGACGCTGCTG | 1.56 z-score | 1.37 z-score | 3.77 z-score | 4.59 z-score |  | 
4 | CCGATTAACATCAGGTAATTCCATGATGTTAATCGGGTCTTGATTCGCTTGACGCTGCTG | 1.26 z-score | 1.89 z-score | 4.41 z-score | 3.06 z-score |  | 
5 | CCGATTAACATCAGGTATTTTTATGATGTTAATCGGGTCTTGATTCGCTTGACGCTGCTG | 1.27 z-score | 2.01 z-score | 3.8 z-score | 2.77 z-score |  | 
6 | CCGATTAACATCAGGGGTTCCACTGATGTTAATCGGGTCTTGATTCGCTTGACGCTGCTG | 2.77 z-score | 2.46 z-score | 5.79 z-score | 3.97 z-score |  | 
7 | CCGATTAACATCAAAAAAAGTCCTGATGTTAATCGGGTCTTGATTCGCTTGACGCTGCTG | 1.18 z-score | 1.72 z-score | 5.69 z-score | 4.05 z-score |  | 
8 | CCGATTAACATCACGGTACTTCCTGATGTTAATCGGGTCTTGATTCGCTTGACGCTGCTG | 2.38 z-score | 2.66 z-score | 7.59 z-score | 2.93 z-score |  | 
9 | CCGATTAACATCAGGGAGTTCCATGATGTTAATCGGGTCTTGATTCGCTTGACGCTGCTG | 2.73 z-score | 3.31 z-score | 4.43 z-score | 4.38 z-score |  | 
10 | CCGATTAACATCAGGACAATCCCTGATGTTAATCGGGTCTTGATTCGCTTGACGCTGCTG | 2.22 z-score | 2.68 z-score | 2.5 z-score | 5.09 z-score |  | 
11 | CCGATTAACATCAAGGAATTACCTGATGTTAATCGGGTCTTGATTCGCTTGACGCTGCTG | 1.08 z-score | 2.06 z-score | 5.14 z-score | 3.3 z-score |  | 
12 | CCGATTAACATCAGGGAGCTACCTGATGTTAATCGGGTCTTGATTCGCTTGACGCTGCTG | 2.89 z-score | 1.88 z-score | 1.02 z-score | 3.21 z-score |  | 
13 | CCGATTAACATCAGGGATTCTCATGATGTTAATCGGGTCTTGATTCGCTTGACGCTGCTG | 2.96 z-score | 1.8 z-score | 2.59 z-score | 2.67 z-score |  | 
14 | CCGATTAACATCAGGAAATGCCCTGATGTTAATCGGGTCTTGATTCGCTTGACGCTGCTG | 1.98 z-score | 3.05 z-score | 1.68 z-score | 5.41 z-score |  | 
15 | CCGATTAACATCAAAATTCCACCTGATGTTAATCGGGTCTTGATTCGCTTGACGCTGCTG | 1.5 z-score | 2.45 z-score | 1.96 z-score | 2.25 z-score |  | 
16 | CCGATTAACATCAGGAGGCCCCCTGATGTTAATCGGGTCTTGATTCGCTTGACGCTGCTG | 4.97 z-score | 2.51 z-score | 2.71 z-score | 5.1 z-score |  | 
17 | CCGATTAACATCACGGAAAGCCCTGATGTTAATCGGGTCTTGATTCGCTTGACGCTGCTG | 1.02 z-score | 1 z-score | 2.9 z-score | 4.35 z-score |  | 
18 | CCGATTAACATCAGGGACTTACCTGATGTTAATCGGGTCTTGATTCGCTTGACGCTGCTG | 5.1 z-score | 7 z-score | 7.96 z-score | 8.29 z-score |  | 
19 | CCGATTAACATCAGGGGCTGTACTGATGTTAATCGGGTCTTGATTCGCTTGACGCTGCTG | 2.83 z-score | 3.09 z-score | 3.56 z-score | 4.35 z-score |  | 
20 | CCGATTAACATCAGGTAATCACCTGATGTTAATCGGGTCTTGATTCGCTTGACGCTGCTG | 1.18 z-score | 2.2 z-score | 5.6 z-score | 4.04 z-score |  | 
21 | CCGATTAACATCAGGAAAACACCTGATGTTAATCGGGTCTTGATTCGCTTGACGCTGCTG | 2.56 z-score | 3.6 z-score | 3.1 z-score | 5.13 z-score |  | 
22 | CCGATTAACATCAGAGAAACCCCTGATGTTAATCGGGTCTTGATTCGCTTGACGCTGCTG | 5.16 z-score | 4.86 z-score | 5.69 z-score | 5.18 z-score |  | 
23 | CCGATTAACATCAGGAATTACCATGATGTTAATCGGGTCTTGATTCGCTTGACGCTGCTG | 1.03 z-score | 1.38 z-score | 4.62 z-score | 3 z-score |  | 
24 | CCGATTAACATCAGGAAAATACCTGATGTTAATCGGGTCTTGATTCGCTTGACGCTGCTG | 1.22 z-score | 2.3 z-score | 4.66 z-score | 4.29 z-score |  | 
25 | CCGATTAACATCAGGGACTCACCTGATGTTAATCGGGTCTTGATTCGCTTGACGCTGCTG | 3.77 z-score | 3.19 z-score | 7.74 z-score | 4.68 z-score |  | 
26 | CCGATTAACATCAGGTACTTCCATGATGTTAATCGGGTCTTGATTCGCTTGACGCTGCTG | 2.51 z-score | 2.6 z-score | 5.93 z-score | 2.23 z-score |  | 
27 | CCGATTAACATCACCCCCCCTGATGATGTTAATCGGGTCTTGATTCGCTTGACGCTGCTG | 4.83 z-score |  | 4.63 z-score | 4.51 z-score | 3.09 z-score | 5.83 z-score
28 | CCGATTAACATCAGGGGGGGAAATGATGTTAATCGGGTCTTGATTCGCTTGACGCTGCTG | 6.79 z-score |  | 5.34 z-score | 5.89 z-score | 7.98 z-score | 10.2 z-score
29 | CCGATTAACATCACACCCCAACATGATGTTAATCGGGTCTTGATTCGCTTGACGCTGCTG | 1.38 z-score |  |  | 1.02 z-score |  | 2.16 z-score
